# ChEMBL document CHEMBL3988442, “University of Dundee, Small-Polar-MMV Screening Library” (2021)
# About 1,200 (3.2%) of roughly 38,000 compounds showed an effect of 50% or more. The median lay at about -58%. The list comes from a sample in which strong results are over-represented; it also holds similar structures and randomly drawn compounds.
# Tested on: Plasmodium falciparum
# Assay: Calibr Malaria Delayed Death Assay SOP
# Assay type: functional, organism-based
# Parameters: scale not given: in the data most compounds retested in dose-response had high values
# Conditions: concentration 4.99e-06 (unit not given; other assays of the set use mol/L)
row,SMILES,Percent Effect [%]
1,CC(=O)N(C)Cc1ccccc1NC(=O)c1ccccc1C,-129.3
2,CS(=O)(=O)CCCNC1(c2ccc(Br)cc2)CCC1,77.64
3,OC1(CN2CCc3nnc(Cc4cccnc4)n3CC2)CCCNC1 (centres undefined),-87.58
4,COc1ncc(C(=O)NCc2ccc(Br)cc2)cn1,-41.11
5,CN(C(=O)Cn1nc(-c2cccs2)ccc1=O)C1CCS(=O)(=O)C1 (centres undefined),-97.97
6,CCC(O)(CNCc1cc[nH]n1)c1ccc(Br)cc1 (centres undefined),76.25
7,CCCNC(=O)CNc1ccccc1OCCC(=O)OC,-87.74
8,CCC1COCCN1C(=O)NCc1nccn1CCc1ccccc1 (centres undefined),-72.5
9,CCOc1ccc(OCC)c(NCc2cc(C)on2)c1,-105.8
10,Fc1ccc(OCCCN2CCCC(Cn3cncn3)C2)cc1 (centres undefined),-24.19
11,CN(Cc1ccccc1)c1ncccc1CNC1CCSCC1,25.77
12,CCc1nc(C)c(CC(=O)N2CCC3(CC2)OCCCC3OC)c(=O)[nH]1 (centres undefined),-118.2
13,CC(C)Nc1ncnc2c1CCN(C(=O)NCc1cccc(F)c1)CC2,-3.86
14,CCc1cnc(CN(C)C2CCN(CCCNS(C)(=O)=O)C2)o1 (centres undefined),-33.46
15,CO[C@H]1CN(CC2CCOCC2)[C@@H]2CCCO[C@H]12.O=C(O)C(F)(F)F,-55.37
16,CN(C)C1CCN(C(=O)c2ccnn2-c2ccc3ccccn23)CC1.O=C(O)C(F)(F)F,-10.05
17,CCOc1ccc2[nH]c(=O)c(CN3CCCCC3C)cc2c1 (centres undefined),-50.88
18,CC(C)Nc1ncnc2c1CCN(Cc1nccn1C)CC2.O=C(O)C(F)(F)F.O=C(O)C(F)(F)F,-41.64
19,Cc1cscc1-c1nc(C2CCOC2)no1 (centres undefined),-27.07
20,COCC1CC2(CCN(C(=O)c3ccccc3C)CC2)CN1C(C)C.O=C(O)C(F)(F)F (centres undefined),-58.35
21,CCS(=O)(=O)N1CCC2(CN(C(=O)c3cn(C)cn3)C2)C1,-95.83
22,O=C(NCCc1ccccn1)C1=NN(c2ccccc2)C(=O)CN1,-38.96
23,O=C(NCc1ccon1)N1CCC(n2ccc(C(F)(F)F)n2)CC1,-25.88

row,SMILES,Percent Effect [%]
1,COc1cccc(N2CCN(Cc3ccc4ccn(C)c4c3)CC2=O)c1,-24.12
2,CCCOc1cc(Cl)c(CN2CCNC(C(=O)NC3CC3)C2)cc1OC (centres undefined),74.72
3,CC(C)(C)n1cc(C2=CCN(CCN3CCCCCC3)CC2)cn1,70.18
4,CN(C)c1cc(CNCc2ccc(N3CCOCC3)cc2)ccn1,-42.2
5,Cc1ccc(C(=O)N2CCOCC3(CCN(C4CCOCC4)C3)C2)o1.O=C(O)C(F)(F)F (centres undefined),-106.4
6,CC(NCc1ccccn1)c1cc2c(cc1Br)OCCO2 (centres undefined),22.3
7,Cc1cccc(N2CC[C@H]3CO[C@H](CN(C)Cc4ccco4)[C@H]3C2)n1,48.83
8,CC(c1ccc(F)cc1F)N1CCN(CCN2CCCC2=O)CC1 (centres undefined),-15.63
9,CNC(=O)C1CCN(Cc2nc(-c3ccc(SC)cc3)oc2C)C1 (centres undefined),-104
10,CCN1CCN(Cc2c(C3CCCC3)[nH]c3ncccc23)CC1,-34.79
11,N#Cc1ccc(CNC(=O)NC2CCN(CC(F)(F)F)C2)cc1 (centres undefined),-80.57
12,O=S(=O)(NCCCn1cccn1)c1ccc2c(c1)CCC2,-131.9
13,CN1CCC(C(=O)N2CCN(Cc3cccc(Cl)c3)CC2)CC1=O (centres undefined),-101.4
14,COc1ccccc1C1(CNCc2ccc([S+](C)[O-])cc2)CC1 (centres undefined),68.71
15,O=S(=O)(NCCCN1CCCC1)c1cc(F)cc(F)c1,66.12
16,Cn1c(=O)oc2cc(S(=O)(=O)N3CCC(c4ccccc4)C3)c(Cl)cc21 (centres undefined),-8.531
17,COc1ccc(Cn2cc(C(=O)N(C)Cc3ccon3)nn2)cc1,-118.5
18,COCC(=O)N(Cc1ccc2[nH]ccc2c1)C1CC1,-74.09
19,CCOCC(O)CN1CCN(C(=O)Cc2ccccc2Cl)CC1 (centres undefined),-127.6
20,O=C(O)C(F)(F)F.c1cnc(N2CCOC3(CCN(CC4CCOC4)CC3)C2)nc1 (centres undefined),-16.11
21,CO[C@@H]1CCN(Cc2ccoc2)[C@@H]2CN(Cc3ccco3)C[C@@H]21.O=C(O)C(F)(F)F.O=C(O)C(F)(F)F,46.48
22,Cc1cccc(CN2CCCC3(CCN(CC4CCCO4)CC3)C2)n1.O=C(O)C(F)(F)F.O=C(O)C(F)(F)F (centres undefined),42.53
23,O=C(NCc1cnn2cccnc12)c1cccc(CC2CCNCC2)c1,65.91

row,SMILES,Percent Effect [%]
1,CC(=O)N(Cc1noc(C2CC2)n1)C1CCN(Cc2ccccn2)C1 (centres undefined),-1.635
2,Cc1ccc(-c2cccc(N3CCC(NC4CCOCC4)CC3)c2)cc1,-119.9
3,O=c1[nH]c(NC2CCCC2)nc2nccc(-c3cccs3)c12,55.34
4,COCCNC(=O)c1ccc2c(=O)n3c(nc2c1)CCCCCC3,-86.41
5,CNc1cncc(C2CCCN2Cc2ccnc(N3CCCC3)n2)n1 (centres undefined),-40.21
6,CC(C)c1nn(C)c(Cl)c1CNCC(=O)N1CCN(C)CC1.Cl,-109.8
7,COc1ccc(-c2cnc(NC(C)=O)[nH]2)cc1,-138
8,Clc1cccc(C(NCc2ncc[nH]2)c2ccccn2)c1 (centres undefined),86.37
9,CNc1ncc(CN(C)c2nc(C3CCCC3)nc3c2cnn3C)cn1,-13.34
10,N#Cc1c(SCCN2CCCCCC2)sc2c(O)cc(O)nc12,-30.34
11,Cc1c(Cl)cccc1S(=O)(=O)NCC(O)c1cccn1C (centres undefined),-3.502
12,Cc1nccn1CCCC(=O)N1CCCN(c2cccnn2)CC1,-112.5
13,CCCN1CCC(c2nc3ccc(-c4cccc(F)c4)cn3n2)CC1.O=C(O)C(F)(F)F,31.95
14,C=C(C)CN1CCC(NC(=O)Nc2ccc(F)c(C(N)=O)c2)CC1,-90.89
15,CCC(CNC(=O)CNC(C)=O)Oc1cccc(F)c1 (centres undefined),84.82
16,OC1(CNc2ccc(F)cc2)CCNCC1,9.673
17,CN1CCCCCC1C(=O)N1CCCN(c2ccccc2)CC1 (centres undefined),60.61
18,COc1ccc(Oc2ccc(C(F)(F)F)cn2)cc1CN1CCCC1,49.66
19,CCc1cc(NCCc2cc(F)cc(F)c2)n2nccc2n1,-125.8
20,COC(=O)c1ccc(C2CC(=O)Nc3c2cnn3C)cc1 (centres undefined),-67.54
21,Cc1ccc(Cl)cc1NC(=O)Nc1c[nH]c(=O)[nH]c1=O,-189.6
22,Cc1ccc(CN2C[C@H](OCC3CCN(C)CC3)[C@H]3COC[C@H]32)o1,12.64
23,COCCNC(=O)Cn1cc(NC(=O)c2cccc(Cl)c2Cl)cn1,-59.07
